# DRD3 antagonist: blocks the human D3 dopamine receptor | P35462 | D3R cells, DiscoveRx beta-arrestin luminescence, antagonist mode; hits give low values | max response, negative = inhibition, % | hit rate 2.5% among 360,000; in the data active = max response below about -50%; inconclusive = no clear call, values can overlap the other calls; also: % is scaled to controls: 0 for no effect and ±100 for the full control effect
#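 Cells expressing the human receptor were seeded at 1500 cells/well, incubated overnight at 37 degrees C in 5% CO2, then exposed to library compounds with dopamine controls for 90 minutes at 37 degrees C before luminescent detection.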
# D1 antag: blocks dopamine activation of the human D1 receptor. hit rate 3.2% among 360,000. P21728. HEK293 TREx D1 cells, calcium flux, dopamine EC80; hits give low values. activity change, negative = inhibition, % at 10 µM; in the data active = activity change below about -30%; also: % is scaled to controls: 0 for no effect and ±100 for the full control effect
# Target sequence (P21728 whole entry, looked up): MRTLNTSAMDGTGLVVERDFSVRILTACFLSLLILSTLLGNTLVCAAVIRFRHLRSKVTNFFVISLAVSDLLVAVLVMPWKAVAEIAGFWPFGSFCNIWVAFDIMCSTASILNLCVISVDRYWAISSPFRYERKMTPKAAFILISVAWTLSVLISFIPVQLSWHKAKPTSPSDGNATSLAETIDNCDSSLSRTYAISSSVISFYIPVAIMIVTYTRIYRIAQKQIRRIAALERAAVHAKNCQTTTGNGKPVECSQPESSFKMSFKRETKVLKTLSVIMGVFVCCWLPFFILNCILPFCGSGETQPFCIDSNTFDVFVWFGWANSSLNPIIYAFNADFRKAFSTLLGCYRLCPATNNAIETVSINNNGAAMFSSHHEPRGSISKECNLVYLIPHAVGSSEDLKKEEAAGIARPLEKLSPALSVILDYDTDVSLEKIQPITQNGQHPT
#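 Using tetracycline-induced force-coupled D1 Hek293 cells and a calcium dye, signals were followed for 180 s after compound, then for 180 s after EC80 dopamine, to detect inhibitors.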
# D1 agonist: human D1 receptor agonism; P21728; HEK293 T-REx D1 cells, calcium flux, agonist mode; activation, % at 2 µM; hit rate 1% among 360,000; in the data active = activation above about 30%; also: 0% is about no effect
#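 Tetracycline-induced HEK293 TREx D1 cells, force-coupled to calcium signalling, were dye-loaded with a no-wash calcium kit. Compound was pin-added after a 10 s baseline. Fluorescence was read kinetically at 1 cycle/s for 180 s, with calcium rises flagged as agonism.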
# D1 PAM: potentiators of human D1 dopamine receptor. HEK293 TREx D1 cells, calcium flux, dopamine EC20 potentiation. potentiation, % at 10 µM. hit rate 0.036% among 360,000. AID 504651; in the data active = potentiation above about 30%; also: 0% is about no effect
# D3 ag: D3 dopamine receptor (human) agonism; P35462; D3R DiscoveRx beta-arrestin cells, luminescence, 90 min; max activation, %; hit rate 0.58% among 410,000; in the data active = max activation above about 30%; also: 0% is about no effect
#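 Agonist-mode cell screen: cells plated at 1500/well and incubated overnight at 37 °C, then exposed to library compounds for 90 min at 37 °C. Detection reagent was added for 30–60 min at room temperature, and luminescence was read.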
# * hit, by the source's call; ? = inconclusive; / = not tested or not shown. In the library only some 6% were active in any assay of this set; here they are far more common.
SMILES,DRD3 antagonist,D1 antag,D1 agonist,D1 PAM,D3 ag
O=C(O)c1cc(Cl)c2ccccc2c1O,?,5.5,1.8,-1.2,-3.5
CC(=O)N(c1ccccc1)C1CCCC1,8.0,0.3,1.5,-6.2,-1.2
CCC1Oc2ccc(C)cc2N(CC(=O)NCCCN2CCN(Cc3ccccc3)CC2)C1=O (centres undefined),-74.8*,-1.3,3.9,-0.6,-29.7
CCN1C2=C(C(=O)CCC2)C(c2ccc(O)c(Br)c2)C2=C1CCCC2=O,-1.5,-16.7,1.1,-8.8,0.7
OC(COc1c(Cl)cc(Cl)cc1Cl)CN1CCCCC1 (centres undefined),-63.0*,6.4,3.6,-1.5,-22.4
CCN1CCN(S(=O)(=O)c2ccc(Cl)c(C(=O)N(CC)Cc3ccccc3)c2)CC1,2.4,-5.2,3.1,-6.8,5.3
Nc1nonc1C(=O)NCCNCc1ccccc1,-0.3,-46.6*,4.1,2.5,-13.2
CC(=O)c1c(C)n([O-])c2cc(C)ccc2[n+]1=O,-51.0*,1.7,2.6,-7.8,-3.4
CCCCN(C=O)c1c(CC)nc2ccc(C(=O)N(C)Cc3ccccc3)cn12,-15.9,/,/,/,-13.7
CCOc1ccccc1CN1CCN(CCCc2ccccc2)CC1CCO (centres undefined),-73.5*,-2.4,2.4,9.2,-20.7
C/C(O)=c1/ccc2cccc3nc(C)nc1c23,12.4,-0.9,47.0*,4.2,7.4
COc1ccc(C2=NCCn3nc4ccccc4c32)cc1,0.0,-45.1*,0.1,-2.6,-23.3
Cc1cc([N+](=O)[O-])ccc1NCc1ccccc1,-6.4,-31.9*,0.6,-5.0,-2.6
C#CCOCCOCCOCCNc1nc(N2CCN(C(=O)CCCCCCCCCCNC(=O)[C@@H](CCC(=O)O)n3cc(CCCCCN)nn3)CC2)nc(N2CCN(C(=O)CCCCCCCCCCNC(=O)[C@H](CO)n3cc(CCCSC)nn3)CC2)n1,32.0,23.6,17.3,-2.5,4.7
O=C(Nc1ccc(F)c(F)c1)c1ccc(F)c(S(=O)(=O)N2CCOCC2)c1,/,-32.9*,15.4,-3.2,/
COc1ccc(O)c(/C=N/Nc2nc(Nc3ccccc3)nc(-n3nc(C)cc3C)n2)c1,-117.2*,-10.5,1.1,-7.3,-38.9
Cc1cc(C(=O)CN2CCCC(C)C2)c(C)n1-c1ccc(F)cc1 (centres undefined),-3.6,17.5,5.5,-1.2,1.4
O=C(/C=C/Nc1ccc(F)c(Cl)c1)c1ccco1,?,-36.6*,7.5,18.6,3.2
CCOc1ccccc1NC(=O)C(=O)/C=C(\O)c1cc(OC)ccc1OC,-52.8*,7.8,0.5,1.4,0.9
CN(C)S(=O)(=O)N1CCC(n2nccc2NC(=O)CCc2ccccc2)CC1,15.0,-43.5*,1.8,2.4,2.5
COC(=O)/C=C1\OCc2ccc(C)cc21,3.2,/,/,/,1.1
CC(C)(C)OC(=O)NCCCCCc1cn([C@@H](CO)C(=O)NCCCCCCCCCCC(=O)N2CCN(C(=O)OC(C)(C)C)CC2)nn1,129.4,-30.0,11.4,-1.4,57.8*
CCc1nc(N2CCN(S(=O)(=O)c3ccc(Br)cc3)CC2)c2c(C)c(C)sc2n1,-1.9,/,/,/,-4.2
COc1ccccc1NC(=O)Cc1c(C(=O)O)[nH]c2ccc(Cl)cc12,/,-21.6,30.9*,-0.3,7.1
O=C(CCCc1ccccc1)Nc1ccnn1C1CCN(Cc2ccccc2)CC1,-2.7,-4.3,33.6*,-4.4,-14.5
SMILES,DRD3 antagonist,D1 antag,D1 agonist,D1 PAM,D3 ag
OCCC1CN(Cc2ccccc2O)CCN1CCCc1ccccc1 (centres undefined),-75.1*,20.1,0.7,-7.7,-5.6
COc1ccc(-c2noc(CCCCC(=O)N3CCN(c4cc(C)ccc4C)CC3)n2)cc1,100.5,/,/,/,52.9*
COC(=O)/C=C/c1ccc(-n2cncn2)cc1,-2.4,-3.2,1.5,-2.9,-3.7
CCOC(=O)c1c(C)[nH]c(C)c1S(=O)(=O)N1CCC(C(=O)Nc2ccccn2)CC1,/,8.1,2.7,-3.0,4.0
CCNc1nc(Oc2ccc(C(=O)OCC)cc2)nc(SC)n1,3.5,-16.0,7.4,-0.1,4.4
Cc1ccccc1NC(=O)N1CCN(C/C=C/c2ccccc2)CC1,15.7,/,-0.9,-6.0,-9.9
CCOC(=O)C1=CCN(S(=O)(=O)c2ccccc2Cl)C1c1ccccc1 (centres undefined),-4.9,/,/,/,2.1
Cc1ccc(NC(=O)C2CCN(S(=O)(=O)c3ccc(Cl)c(C(F)(F)F)c3)CC2)nc1,-11.8,-39.1*,0.6,-6.2,-9.0
CC(=O)c1cccc(NC(=O)C2CCN(C(=O)c3cccs3)CC2)c1,-4.9,3.0,-0.4,5.7,-13.2
O=C(OCC(=O)N1CCCCCC1)c1ccc(F)cc1F,4.2,-0.7,2.4,-0.1,0.4
OCC(O)CN1CCN(c2ccccc2)CC1 (centres undefined),-18.5,12.8,3.4,2.2,-21.3
CCc1nnc(NC(=O)C2(C)COC(c3ccc(OC)cc3)OC2)s1 (centres undefined),0.7,-3.3,2.0,-9.1,-5.5
COc1ccc(OC)c(S(=O)(=O)Nc2ccc3c(c2)OCCO3)c1,-9.4,/,/,/,5.7
CCCCNC(=O)Cn1nc(N2CCN(c3ccccc3OC)CC2)ccc1=O,/,-42.1*,0.8,-0.8,-9.3
CC(=O)N(C)c1ccc(NC(=O)COc2ccc(Br)cc2C)cc1,1.5,-54.7*,17.4,-8.2,3.1
COCCN(Cc1nc2ccccc2c(=O)[nH]1)C(=O)c1cccc(S(=O)(=O)N2CCCC2)c1,-10.3,-55.2*,1.6,0.2,-1.6
CC[C@H](C)C(C(=O)N1CCN(C(=O)OC(C)(C)C)CC1)n1cc(C(Cc2ccc(O)cc2)NC(=O)OC(C)(C)C)nn1 (some centres undefined),72.8,-14.5,-1.5,0.5,52.3*
C/C(O)=C(\N=Nc1cc(C)ccc1O)C(N)=O,-23.3,7.7,-0.6,-7.9,-4.9
CSc1ccc(Cn2c(C)c(C(=O)NCc3ccc(Cl)c(Cl)c3)sc2=O)cc1,6.8,/,/,/,0.2
CCCS(=O)(=O)N1CCN(C(=O)COc2ccccc2)CC1,-19.9,10.2,-0.6,-7.5,34.1*
C#CCOCCOCCOCCNc1nc(N2CCN(C(=O)CCCCCCCCCCNC(=O)[C@@H](CCC(=O)O)n3cc(CCCCCN)nn3)CC2)nc(N2CCN(C(=O)CCCCCCCCCCNC(=O)[C@H](CO)n3cc(CCCCCN)nn3)CC2)n1,4.7,-4.2,45.2*,-3.5,1.7
N#Cc1c(-c2ccccc2)cc(-c2ccc(O)cc2)nc1N,-5.2,-41.8*,6.0,1.8,1.4
CC(C)(C)OC(=O)N1CCC(c2c(C(=O)N3CCC(c4ccccc4)C3)cnn2-c2ccc(Cl)cc2)CC1 (centres undefined),/,10.8,3.2,-1.6,-3.3

# Source: PubChem BioAssay (National Center for Advancing Translational Sciences (NCATS))
